Source: PubChem (National Center for Advancing Translational Sciences (NCATS))
RE007 growth inh: less growth of the S. pombe RE007 Vpr strain. S. pombe RE007 Vpr strain, BacTiter-Glo ATP luminescence, 24 h. Potency, µM (top dose mostly 92.2 µM), without a hit: at the top dose activity change, negative = less growth, hits mostly inhibitors. 360,000 compounds, 0.21% hits. AID 651644; active = well fitted falling curve with a large enough effect; inconclusive = small, poorly fitted or top-dose-only effect; inactive = no such curve, though single readings can be large or run the other way; also: % is scaled to controls: 0 for no effect and ±100 for the full control effect; nearly all actives have a fitted effect of over 50% in size
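Fission yeast strain RE007, carrying one chromosomally integrated HIV-1 vpr copy, was seeded at OD 0.01 in PMG+AL medium with 23 nL pinned compound. After 24 h at 30 °C and 99% humidity, viability was read by BacTiter-Glo luminescence.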
Sm TGR block: S. mansoni TGR enzyme inhibition. Potency, µM (top dose mostly 114 µM), inactives show at the highest dose activity change, negative = inhibition, hits mostly inhibitors. 360,000 compounds, 3% hits. purified TGR, DTNB reduction, TNB absorbance 405 nm. Q962Y6; also: % is scaled to controls: 0 for no effect and ±100 for the full control effect; nearly all actives have a fitted effect of over 60% in size
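Kinetic colorimetric format: TGR-catalysed, NADPH-driven DTNB reduction monitored via TNB absorbance. Enzyme dispensed at 20 nM; compound exposure 15 min at room temperature before reaction start.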
NS1 inh: blocks influenza NS1 protein function; 270,000 compounds, 0.4% hits; Potency, µM (series often up to 46.1 µM), inactives show top-dose activity, positive = more growth; calls by dose curve; also: actives are rising curves; nearly all actives have a fitted effect of over 50% in size
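OD600 was taken as the measure of yeast growth restored by compound in an NS1-expressing S. cerevisiae strain. Cells had been washed out of glucose medium and diluted 1:100 into galactose -URA medium, pH 6.0.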
TbPYK inhibitor: inhibitors of Trypanosoma brucei pyruvate kinase; 410,000 compounds, 0.12% hits; Potency, µM (doses to about 76.8 µM), inactives show top-dose activity, negative = inhibition, most hits filed as inhibitors; Q57TT1; TbPYK enzyme, Kinase-Glo Plus ATP luminescence, 45 min; AID 624173; also: % is scaled to controls: 0 for no effect and ±100 for the full control effect; nearly all actives have a fitted effect of over 50% in size
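Enzyme and substrate buffer are dispensed first and compound is pin-transferred. ADP at 130 uM final then starts the reaction, which runs 45 min at room temperature. Detection reagent is added for 10 min before luminescence is imaged.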
Giardia FBPA inh: inhibitors of Giardia lamblia fructose-1,6-bisphosphate aldolase. A8B2U2. purified Giardia FBPA. Potency, µM (highest dose often 59.6 µM), for the others: at the highest dose activity, negative = inhibition, most hits filed as inhibitors. 290,000 compounds, 0.71% hits. AID 2451; also: % is scaled to controls: 0 for no effect and ±100 for the full control effect; nearly all actives have a fitted effect of over 55% in size
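Giardia FBPA (40 nM reagent) was preincubated 10 min at RT with compound (up to 57.5 uM final), then substrate plus GAPDH/TPI/NAD/arsenate coupling system with diaphorase/resazurin was added; resorufin fluorescence (525/598 nm) was read after 20 min.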
LmPK inh: LmPK (Leishmania mexicana) enzyme inhibition. Potency, µM (top dose mostly 57.5 µM), without a hit: at the top dose activity change, negative = inhibition, usual class: inhibitors. Q27686. purified LmPK, Kinase-Glo ATP luminescence, 1 h. 290,000 compounds, 0.37% hits; also: % is scaled to controls: 0 for no effect and ±100 for the full control effect
Target sequence (Q27686 whole entry, looked up): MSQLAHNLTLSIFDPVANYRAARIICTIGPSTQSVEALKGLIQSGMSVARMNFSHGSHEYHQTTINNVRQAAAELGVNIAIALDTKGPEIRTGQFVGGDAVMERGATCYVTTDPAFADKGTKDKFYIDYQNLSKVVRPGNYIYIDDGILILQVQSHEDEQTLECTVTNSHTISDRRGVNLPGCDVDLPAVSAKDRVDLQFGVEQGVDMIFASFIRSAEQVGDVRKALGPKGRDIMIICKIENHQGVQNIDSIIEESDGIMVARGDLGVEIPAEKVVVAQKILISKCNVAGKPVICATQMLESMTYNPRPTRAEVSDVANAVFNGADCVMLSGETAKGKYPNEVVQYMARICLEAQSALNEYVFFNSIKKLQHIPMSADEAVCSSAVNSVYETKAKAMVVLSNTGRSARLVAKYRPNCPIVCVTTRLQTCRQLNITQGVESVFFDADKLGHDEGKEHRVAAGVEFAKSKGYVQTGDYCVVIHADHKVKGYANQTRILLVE
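In 50 mM imidazole pH 7.2 with 7 mM MgCl2, LmPK (0.1 nM) turned over PEP (0.5 mM) and ADP (0.1 mM) for 1 h at room temperature. Luciferase read-out of ATP.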
* hit, by the source's call; ? = inconclusive; · = no result given; ! = not confirmed by another sample; [ ] = remark or other dose. Most compounds without a hit are left out; they make up all but 3.5% or so of the library. Unless noted, calls follow the shape of the dose curve; as a rule, active = well fitted curve in the direction sought with a large enough effect; inconclusive = small, poorly fitted or top-dose-only effect, or another doubt; inactive = no such curve, though single readings can be large; an effect the other way counts as inactive or inconclusive. Potency is read from the fitted curve at half-maximal effect.

SMILES	RE007 growth inh	Sm TGR block	NS1 inh	TbPYK inhibitor	Giardia FBPA inh	LmPK inh
Cc1ccc(C(=O)NC(=S)Nc2ccc(CN3CCCCC3)cc2)c(C)c1	-6%	·	-1%	-2%	3%	3%
COCCN=c1scc(-c2cccs2)n1/N=C/c1ccc(O)c(O)c1O	-10%	40µM*	?	?	?	-7%
Cc1ccccc1-n1c(-c2ccc(Br)o2)n[nH]c1=S	-3%	·	·	?	·	·
COc1ccc(CCNC(=O)c2ccc(Cn3c(=O)c4ccccc4n(CC(=O)C(C)(C)C)c3=O)cc2)cc1OC	·	8%	·	-2%	·	·
NC(C(=O)N[C@@H]1C(=O)N2C(C(=O)O)=C(Cl)CS[C@H]12)c1ccccc1 (stereo partly drawn)	·	·	20%	·	-1%	·
CN(Cc1ccccc1)C(=O)c1c[nH]c2ccc(S(=O)(=O)Nc3ccccc3F)cc2c1=O	·	-15%	·	2%	·	·
Fc1ccc(Nc2ncnc3c2nc2n3CCCCC2)c(F)c1	·	-4%	·	-5%	·	·
COCCCNC(=O)c1cc(-c2cccnc2)nc2ccc(S(=O)(=O)N3CCC(C)CC3)cc12	·	7%	·	1%	·	·
CCOC(=O)C1=Nc2ccccc2/C1=C\c1c(O)n(C)c(=O)n(C)c1=O	6%	-7%	-4%	-7%	-13%	-2%
CSc1ccc(/C=C/C(=O)c2c(O)cc(C)oc2=O)cc1	-27%	-28%	?	-6%	-5%	?
Cc1c(Cl)cccc1NC(=O)CCS(=O)(=O)c1ccc(Br)s1	·	0%	·	-2%	·	·
CCCCCCOc1ccc(C(=N)N(CCCC)CCCC)c2ccccc12	·	·	·	-6%	·	·
O=C(CSc1nnc(Nc2ccccc2)s1)NCc1ccco1	-9%	?	-1%	-2%	0%	-2%
Cn1ccc2cc(S(=O)(=O)N3CCCN(C(=O)Nc4ccccc4Br)CC3)ccc21	·	-17%	·	5%	·	·
Cc1ccc(NC(=O)C2CCCN(S(=O)(=O)c3ccc4c(c3)CCCC(=O)N4)C2)cc1N(C)C (stereo not drawn)	·	7%	·	1%	·	·
CN(C)S(=O)(=O)c1cccc(NC(=O)COC(=O)/C=C/c2ccc(Br)o2)c1	5%	7.1µM*	0%	-12%	-14%	-2%
Cc1ccc(N=c2c([N+](=O)[O-])nn(-c3ccccc3)n2O)c(C)c1	4%	32µM*	-47%	-9%	-27%	-2%
Cc1ccc2nc3nc4ccc[nH]c4cc3c2c1	·	·	·	·	-7%[12.9 µM]	·
O=C(CCSCCC(=O)NCc1cccs1)NCc1cccs1	7%	40µM*	0%	-3%	0%	-2%
CCC(C)(C#CCN1CCCCC1)OCCC#N (stereo not drawn)	4%	40µM*	-6%	-4%	-3%	7%
Oc1cccc2ccc(/C=C/c3cccs3)nc12	?	0%	-208%	-9%	-13%	22µM*
CCCCCCn1cnc2c(c1=O)c1nc3ccccc3nc1n2/N=C/c1ccco1	-4%	14µM*	-20%	7%	-26%	0%
Cn1nnc(NC(=O)c2ccco2)n1	10%	25%	3%	6%	7%	0%
N#CC(Br)Br	-10%	50µM*	·	-1%	·	·
Cc1ccc(S(=O)(=O)NNc2ccccc2)c(C)c1	18%	40µM*	-23%	?	?	15%
SMILES	RE007 growth inh	Sm TGR block	NS1 inh	TbPYK inhibitor	Giardia FBPA inh	LmPK inh
COc1ccc(NC(=O)N/C=C/c2ccco2)cc1	2%	14µM*	·	-7%	-24%	2%
COCCN(CCOC)c1nc(C)nc2c1nc(-c1ccccc1)n2CCCN1CCCCC1C (stereo not drawn)	·	·	·	·	7%	·
O=C(OCc1nnc(-c2ccccc2)o1)C1CC(=O)N(Cc2ccco2)C1 (stereo not drawn)	4%	14µM*	·	-3%	-2%	5%
CC(C)OP(=O)(OC(C)C)C1(NS(=O)(=O)c2ccc(Cl)cc2)C=C(Cl)C(=O)C(Cl)=C1	-8%	0.79µM*	-26%	?	12%	0%
O=C(O)c1cccnc1SC1CC(=O)N(c2ccc(OC(F)F)cc2)C1=O (stereo not drawn)	8%	45µM*	2%	3%	5%	2%
CN(C(=O)c1cnc(N2CCOCC2)c2ccccc12)c1ccccc1F	·	8%	·	-4%	·	·
CC1(C)Cc2c(C#N)c(N)sc(=S)c2CS1	-3%	32µM*	-12%	?	?	7%
Cc1ccc2sc(C)[n+](CCO)c2c1	-1%	25µM*	·	-23%	-20%	0%[11.5 µM]
O=P(/C(=N/O)Sc1ccccc1)(N1CCOCC1)N1CCOCC1	1%	13µM*	2%	-4%	7%	3%
CCOc1cccc(C(=O)N(Cc2ccc(C)o2)C2CCS(=O)(=O)C2)c1 (stereo not drawn)	·	-1%	·	-3%	·	·
COc1ccc(-n2ccn(Cc3ccccc3C)c(=O)c2=O)cc1	·	7%	·	4%	·	·
COc1cc(NCCC(=O)c2cccs2)c(OC)cc1Cl	-28%	1.3µM*	·	?	-8%	-5%
Cc1ccc(-c2cc(-c3ccc(F)cc3)nc(N)c2C#N)o1	-10%	5.6µM*	-32%	-17%	?	-1%
COc1ccc(NC(=S)NCCCCCC(=O)C[N+](=O)[O-])cc1	-22%	20µM*	·	-26%	-10%	6%
Cc1c(NC(=O)c2ccc(NS(=O)(=O)c3cccc([N+](=O)[O-])c3)cc2)c(=O)n(-c2ccccc2)n1C	-12%	·	·	4%	·	·
CCOC(=O)CNC(=O)c1cc(C)oc1C	·	35µM*	6%	·	-11%	1%
CCCCOc1ccc(C(O)(CCC)CCN2CCOCC2)cc1 (stereo not drawn)	-7%	40µM*	0%	-5%	-3%	2%
COc1ccccc1N1CCN(C(=O)c2ccoc2C)CC1	-9%	45µM*	-3%	-9%	-2%	0%
Cc1n[nH]c(=S)n(NC(=O)/C=C/C(=O)Nn2c(=S)[nH]nc(C)c2=O)c1=O	-9%	·	2%	-13%	-15%	-1%
O=C1S/C(=C/c2ccc(N3CCOCC3)o2)C(=O)N1Cc1ccc(F)cc1	-25%	1µM*	22%	?	·	-6%
CCN(CC)c1nc(N2CCN(C)CC2)nc2ccccc12	-2%	4%	15%	-8%	?	1%
